{"source": "the supplement of paper PMC4466140", "data": [{"target": "AgAbp1", "assay": "SPOT peptide array binding signal intensity (averaged, normalized) (arbitrary units (background-subtracted, floor 0; scale differs between SH3 domains)); higher = stronger binding of the SH3 domain to the peptide", "in_short": "(§1)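 GST-SH3 fusions from four yeast species, purified on glutathione Sepharose, were incubated at 10 μg/ml overnight at 4°C on membranes of synthetic 15-mer peptides in which cysteines were replaced with serines. Binding signal is the normalized, background-subtracted spot intensity averaged over replicates, in domain-specific arbitrary units.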", "values": [{"binder": "NRARYLPQNPDIIAG", "SPOT peptide array binding signal intensity": "≤ 0"}]}, {"target": "AgBbc1", "assay": "SPOT peptide array binding signal intensity (averaged, normalized) (arbitrary units (background-subtracted, floor 0; scale differs between SH3 domains)); higher = stronger binding of the SH3 domain to the peptide", "in_short": "as §1", "values": [{"binder": "NRARYLPQNPDIIAG", "SPOT peptide array binding signal intensity": "≤ 0"}]}, {"target": "AgBem1-D1", "assay": "SPOT peptide array binding signal intensity (averaged, normalized) (arbitrary units (background-subtracted, floor 0; scale differs between SH3 domains)); higher = stronger binding of the SH3 domain to the peptide", "in_short": "as §1", "values": [{"binder": "NRARYLPQNPDIIAG", "SPOT peptide array binding signal intensity": "≤ 0"}]}, {"target": "AgBzz1-D1", "assay": "SPOT peptide array binding signal intensity (averaged, normalized) (arbitrary units (background-subtracted, floor 0; scale differs between SH3 domains)); higher = stronger binding of the SH3 domain to the peptide", "in_short": "as §1", "values": [{"binder": "NRARYLPQNPDIIAG", "SPOT peptide array binding signal intensity": 9}]}, {"target": "AgBzz1-D2", "assay": "SPOT peptide array binding signal intensity (averaged, normalized) (arbitrary units (background-subtracted, floor 0; scale differs between SH3 domains)); higher = stronger binding of the SH3 domain to the peptide", "in_short": "as §1", "values": [{"binder": "NRARYLPQNPDIIAG", "SPOT peptide array binding signal intensity": 19}]}, {"target": "AgCyk3", "assay": "SPOT peptide array binding signal intensity (averaged, normalized) (arbitrary units (background-subtracted, floor 0; scale differs between SH3 domains)); higher = stronger binding of the SH3 domain to the peptide", "in_short": "as §1", "values": [{"binder": "NRARYLPQNPDIIAG", "SPOT peptide array binding signal intensity": "≤ 0"}]}, {"target": "AgFus1", "assay": "SPOT peptide array binding signal intensity (averaged, normalized) (arbitrary units (background-subtracted, floor 0; scale differs between SH3 domains)); higher = stronger binding of the SH3 domain to the peptide", "in_short": "as §1", "values": [{"binder": "NRARYLPQNPDIIAG", "SPOT peptide array binding signal intensity": 8}]}, {"target": "AgHof1", "assay": "SPOT peptide array binding signal intensity (averaged, normalized) (arbitrary units (background-subtracted, floor 0; scale differs between SH3 domains)); higher = stronger binding of the SH3 domain to the peptide", "in_short": "as §1", "values": [{"binder": "NRARYLPQNPDIIAG", "SPOT peptide array binding signal intensity": 3.5}]}, {"target": "AgHse1", "assay": "SPOT peptide array binding signal intensity (averaged, normalized) (arbitrary units (background-subtracted, floor 0; scale differs between SH3 domains)); higher = stronger binding of the SH3 domain to the peptide", "in_short": "as §1", "values": [{"binder": "NRARYLPQNPDIIAG", "SPOT peptide array binding signal intensity": 85}]}, {"target": "AgLsb1", "assay": "SPOT peptide array binding signal intensity (averaged, normalized) (arbitrary units (background-subtracted, floor 0; scale differs between SH3 domains)); higher = stronger binding of the SH3 domain to the peptide", "in_short": "as §1", "values": [{"binder": "NRARYLPQNPDIIAG", "SPOT peptide array binding signal intensity": 1}]}, {"target": "AgLsb4", "assay": "SPOT peptide array binding signal intensity (averaged, normalized) (arbitrary units (background-subtracted, floor 0; scale differs between SH3 domains)); higher = stronger binding of the SH3 domain to the peptide", "in_short": "as §1", "values": [{"binder": "NRARYLPQNPDIIAG", "SPOT peptide array binding signal intensity": 7}]}, {"target": "AgMyo5", "assay": "SPOT peptide array binding signal intensity (averaged, normalized) (arbitrary units (background-subtracted, floor 0; scale differs between SH3 domains)); higher = stronger binding of the SH3 domain to the peptide", "in_short": "as §1", "values": [{"binder": "NRARYLPQNPDIIAG", "SPOT peptide array binding signal intensity": 0.5}]}, {"target": "AgNbp2", "assay": "SPOT peptide array binding signal intensity (averaged, normalized) (arbitrary units (background-subtracted, floor 0; scale differs between SH3 domains)); higher = stronger binding of the SH3 domain to the peptide", "in_short": "as §1", "values": [{"binder": "NRARYLPQNPDIIAG", "SPOT peptide array binding signal intensity": "≤ 0"}]}, {"target": "AgRvs167", "assay": "SPOT peptide array binding signal intensity (averaged, normalized) (arbitrary units (background-subtracted, floor 0; scale differs between SH3 domains)); higher = stronger binding of the SH3 domain to the peptide", "in_short": "as §1", "values": [{"binder": "NRARYLPQNPDIIAG", "SPOT peptide array binding signal intensity": 0.5}]}, {"target": "AgSho1", "assay": "SPOT peptide array binding signal intensity (averaged, normalized) (arbitrary units (background-subtracted, floor 0; scale differs between SH3 domains)); higher = stronger binding of the SH3 domain to the peptide", "in_short": "as §1", "values": [{"binder": "NRARYLPQNPDIIAG", "SPOT peptide array binding signal intensity": 1}]}, {"target": "AgSla1-D1-D2", "assay": "SPOT peptide array binding signal intensity (averaged, normalized) (arbitrary units (background-subtracted, floor 0; scale differs between SH3 domains)); higher = stronger binding of the SH3 domain to the peptide", "in_short": "as §1", "values": [{"binder": "NRARYLPQNPDIIAG", "SPOT peptide array binding signal intensity": 2}]}, {"target": "AgSla1-D3", "assay": "SPOT peptide array binding signal intensity (averaged, normalized) (arbitrary units (background-subtracted, floor 0; scale differs between SH3 domains)); higher = stronger binding of the SH3 domain to the peptide", "in_short": "as §1", "values": [{"binder": "NRARYLPQNPDIIAG", "SPOT peptide array binding signal intensity": 3.25}]}, {"target": "CaAbp1-D1", "assay": "SPOT peptide array binding signal intensity (averaged, normalized) (arbitrary units (background-subtracted, floor 0; scale differs between SH3 domains)); higher = stronger binding of the SH3 domain to the peptide", "in_short": "as §1", "values": [{"binder": "NRARYLPQNPDIIAG", "SPOT peptide array binding signal intensity": "≤ 0"}]}, {"target": "CaAbp1-D2", "assay": "SPOT peptide array binding signal intensity (averaged, normalized) (arbitrary units (background-subtracted, floor 0; scale differs between SH3 domains)); higher = stronger binding of the SH3 domain to the peptide", "in_short": "as §1", "values": [{"binder": "NRARYLPQNPDIIAG", "SPOT peptide array binding signal intensity": "≤ 0"}]}, {"target": "CaBbc1", "assay": "SPOT peptide array binding signal intensity (averaged, normalized) (arbitrary units (background-subtracted, floor 0; scale differs between SH3 domains)); higher = stronger binding of the SH3 domain to the peptide", "in_short": "as §1", "values": [{"binder": "NRARYLPQNPDIIAG", "SPOT peptide array binding signal intensity": "≤ 0"}]}, {"target": "CaBem1-D1", "assay": "SPOT peptide array binding signal intensity (averaged, normalized) (arbitrary units (background-subtracted, floor 0; scale differs between SH3 domains)); higher = stronger binding of the SH3 domain to the peptide", "in_short": "as §1", "values": [{"binder": "NRARYLPQNPDIIAG", "SPOT peptide array binding signal intensity": "≤ 0"}]}, {"target": "CaBzz1-D1", "assay": "SPOT peptide array binding signal intensity (averaged, normalized) (arbitrary units (background-subtracted, floor 0; scale differs between SH3 domains)); higher = stronger binding of the SH3 domain to the peptide", "in_short": "as §1", "values": [{"binder": "NRARYLPQNPDIIAG", "SPOT peptide array binding signal intensity": 58}]}, {"target": "CaBzz1-D2", "assay": "SPOT peptide array binding signal intensity (averaged, normalized) (arbitrary units (background-subtracted, floor 0; scale differs between SH3 domains)); higher = stronger binding of the SH3 domain to the peptide", "in_short": "as §1", "values": [{"binder": "NRARYLPQNPDIIAG", "SPOT peptide array binding signal intensity": 26.5}]}, {"target": "CaCyk3", "assay": "SPOT peptide array binding signal intensity (averaged, normalized) (arbitrary units (background-subtracted, floor 0; scale differs between SH3 domains)); higher = stronger binding of the SH3 domain to the peptide", "in_short": "as §1", "values": [{"binder": "NRARYLPQNPDIIAG", "SPOT peptide array binding signal intensity": "≤ 0"}]}, {"target": "CaFus1", "assay": "SPOT peptide array binding signal intensity (averaged, normalized) (arbitrary units (background-subtracted, floor 0; scale differs between SH3 domains)); higher = stronger binding of the SH3 domain to the peptide", "in_short": "as §1", "values": [{"binder": "NRARYLPQNPDIIAG", "SPOT peptide array binding signal intensity": 29}]}, {"target": "CaHof1", "assay": "SPOT peptide array binding signal intensity (averaged, normalized) (arbitrary units (background-subtracted, floor 0; scale differs between SH3 domains)); higher = stronger binding of the SH3 domain to the peptide", "in_short": "as §1", "values": [{"binder": "NRARYLPQNPDIIAG", "SPOT peptide array binding signal intensity": "≤ 0"}]}, {"target": "CaHse1", "assay": "SPOT peptide array binding signal intensity (averaged, normalized) (arbitrary units (background-subtracted, floor 0; scale differs between SH3 domains)); higher = stronger binding of the SH3 domain to the peptide", "in_short": "as §1", "values": [{"binder": "NRARYLPQNPDIIAG", "SPOT peptide array binding signal intensity": 13.8}]}, {"target": "CaLsb1", "assay": "SPOT peptide array binding signal intensity (averaged, normalized) (arbitrary units (background-subtracted, floor 0; scale differs between SH3 domains)); higher = stronger binding of the SH3 domain to the peptide", "in_short": "as §1", "values": [{"binder": "NRARYLPQNPDIIAG", "SPOT peptide array binding signal intensity": 1}]}, {"target": "CaLsb4", "assay": "SPOT peptide array binding signal intensity (averaged, normalized) (arbitrary units (background-subtracted, floor 0; scale differs between SH3 domains)); higher = stronger binding of the SH3 domain to the peptide", "in_short": "as §1", "values": [{"binder": "NRARYLPQNPDIIAG", "SPOT peptide array binding signal intensity": 4}]}, {"target": "CaMyo5", "assay": "SPOT peptide array binding signal intensity (averaged, normalized) (arbitrary units (background-subtracted, floor 0; scale differs between SH3 domains)); higher = stronger binding of the SH3 domain to the peptide", "in_short": "as §1", "values": [{"binder": "NRARYLPQNPDIIAG", "SPOT peptide array binding signal intensity": 4.25}]}, {"target": "CaNbp2", "assay": "SPOT peptide array binding signal intensity (averaged, normalized) (arbitrary units (background-subtracted, floor 0; scale differs between SH3 domains)); higher = stronger binding of the SH3 domain to the peptide", "in_short": "as §1", "values": [{"binder": "NRARYLPQNPDIIAG", "SPOT peptide array binding signal intensity": 59}]}, {"target": "CaRvs167", "assay": "SPOT peptide array binding signal intensity (averaged, normalized) (arbitrary units (background-subtracted, floor 0; scale differs between SH3 domains)); higher = stronger binding of the SH3 domain to the peptide", "in_short": "as §1", "values": [{"binder": "NRARYLPQNPDIIAG", "SPOT peptide array binding signal intensity": 4.17}]}, {"target": "CaRvs167-3", "assay": "SPOT peptide array binding signal intensity (averaged, normalized) (arbitrary units (background-subtracted, floor 0; scale differs between SH3 domains)); higher = stronger binding of the SH3 domain to the peptide", "in_short": "as §1", "values": [{"binder": "NRARYLPQNPDIIAG", "SPOT peptide array binding signal intensity": 1.75}]}, {"target": "CaSho1", "assay": "SPOT peptide array binding signal intensity (averaged, normalized) (arbitrary units (background-subtracted, floor 0; scale differs between SH3 domains)); higher = stronger binding of the SH3 domain to the peptide", "in_short": "as §1", "values": [{"binder": "NRARYLPQNPDIIAG", "SPOT peptide array binding signal intensity": 17.5}]}, {"target": "CaSla1-D1-D2", "assay": "SPOT peptide array binding signal intensity (averaged, normalized) (arbitrary units (background-subtracted, floor 0; scale differs between SH3 domains)); higher = stronger binding of the SH3 domain to the peptide", "in_short": "as §1", "values": [{"binder": "NRARYLPQNPDIIAG", "SPOT peptide array binding signal intensity": "≤ 0"}]}, {"target": "CaSla1-D3", "assay": "SPOT peptide array binding signal intensity (averaged, normalized) (arbitrary units (background-subtracted, floor 0; scale differs between SH3 domains)); higher = stronger binding of the SH3 domain to the peptide", "in_short": "as §1", "values": [{"binder": "NRARYLPQNPDIIAG", "SPOT peptide array binding signal intensity": "≤ 0"}]}, {"target": "ScAbp1", "assay": "SPOT peptide array binding signal intensity (averaged, normalized) (arbitrary units (background-subtracted, floor 0; scale differs between SH3 domains)); higher = stronger binding of the SH3 domain to the peptide", "in_short": "as §1", "values": [{"binder": "NRARYLPQNPDIIAG", "SPOT peptide array binding signal intensity": 7.5}]}]}
